According to PubChem BioAssay AID720504 (National Center for Advancing Translational Sciences (NCATS), 2013):
Screen size: about 360,000 compounds; about 10,000 (2.8%) were called active. About 4% were inconclusive and are not listed. Shown is part of a subset that was picked to be rich in actives. Values without a mark were called inactive. Calls follow the shape of the dose curve; as a rule, active = well fitted inhibition curve with a large enough effect; inconclusive = small, poorly fitted or top-dose-only effect; inactive = flat fitted curve, though single readings scatter.
% is scaled to controls: 0 for no effect and ±100 for the full control effect; potency is read from the fitted curve at half-maximal effect.
Also: nearly all actives have a fitted effect of over 65% in size.
For max response, negative = inhibition in this document: series mostly up to about 57 µM.

These compounds were tested against Serine/threonine-protein kinase PLK1 (Homo sapiens) (UniProt P53350) (assay: qHTS for Inhibitors of PLK1-PDB (polo-like kinase 1 - polo-box domain): Primary Screen). Settings: Plk1 PBD binding of FITC phosphopeptide, fluorescence polarization.
Chain of Serine/threonine-protein kinase PLK1 (Homo sapiens) (P53350 whole entry, looked up, the tested form may be a part): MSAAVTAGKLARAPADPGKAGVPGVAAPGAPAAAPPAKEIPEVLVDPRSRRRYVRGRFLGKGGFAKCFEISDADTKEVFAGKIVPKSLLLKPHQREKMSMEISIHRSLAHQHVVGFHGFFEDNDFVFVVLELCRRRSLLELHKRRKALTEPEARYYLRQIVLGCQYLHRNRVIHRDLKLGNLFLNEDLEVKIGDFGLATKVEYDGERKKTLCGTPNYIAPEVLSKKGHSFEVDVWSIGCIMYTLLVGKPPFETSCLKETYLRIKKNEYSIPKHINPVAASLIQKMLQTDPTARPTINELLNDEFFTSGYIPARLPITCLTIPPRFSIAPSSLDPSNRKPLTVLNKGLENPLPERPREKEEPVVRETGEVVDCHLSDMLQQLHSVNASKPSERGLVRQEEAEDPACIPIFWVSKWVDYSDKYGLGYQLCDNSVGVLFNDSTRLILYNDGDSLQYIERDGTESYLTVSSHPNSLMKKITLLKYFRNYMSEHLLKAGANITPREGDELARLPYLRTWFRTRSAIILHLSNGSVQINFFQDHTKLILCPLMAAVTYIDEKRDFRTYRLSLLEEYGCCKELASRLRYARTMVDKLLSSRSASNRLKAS
`Cc1ccccc1NC(=O)c1cc(S(=O)(=O)Nc2cccc(C(=O)O)c2)ccc1Cl` gave a max response, negative = inhibition of 4.03%. With `N#Cc1c(C(F)(F)F)cc(-c2ccccc2)nc1SCC(=O)N1CCOCC1` the max response, negative = inhibition was -6.59%. `COc1cccc(CSc2nc3nc(C)cc(C)n3n2)c1` gave a max response, negative = inhibition of -14.8%. `CC1(Cc2cccc(C#N)c2)C(=O)Nc2ccc(-c3cccc(C(F)(F)F)c3)cc21` (centres undefined) was tested, and the max response, negative = inhibition was -6.86%. For `COc1ccc(OCc2nnc3n2N=C(c2ccccc2)C(CC(=O)O)S3)cc1` (centres undefined), the Potency was 1.5 µM (active). For `O=c1oc2ccccc2cc1-c1cn(-c2ccccc2)c(=S)[nH]1`, the max response, negative = inhibition was -16.2%. With `O=C(c1cc(S(=O)(=O)N2CCOCC2)ccc1Cl)N1CCOCC1` the max response, negative = inhibition was -9.46%. `COc1cccc(NC(=O)Nc2ccc(F)cc2)c1` was tested, and the max response, negative = inhibition was -6.36%. `COc1ccccc1-n1c(SCC(=O)Nc2ccc(Cl)cc2)nc(O)c(Cc2ccccc2)c1=O` gave a max response, negative = inhibition of -10.5%. With `COc1ccc2c(c1)C(=C(C#N)C#N)C(=O)N2CCc1ccccc1` the Potency was 2.67 µM (active). `COc1ccccc1C1C(C#N)=C(N)Oc2c1c(-c1ccccc1)nn2-c1ccccc1` (centres undefined) was tested, and the max response, negative = inhibition was -0.276%. Compound `FC(F)(F)c1cccc(-c2nc3ccccc3n2C(c2ccccc2)c2nc3ccccc3[nH]2)c1` (centres undefined) has a max response, negative = inhibition of -0.5%. `O=[N+]([O-])c1ccc(CN2CC(N3CC=CC3)CS2(=O)=O)cc1` (centres undefined) was tested, and the max response, negative = inhibition was -4.83%. `COc1ccc(-c2ccc(C(=O)NCCN3CCOCC3)c3occc23)c(C)c1` showed a max response, negative = inhibition of -10.9%. Compound `COCc1[nH]nc2c1C(C1C=CCCC1)C(C#N)=C(N)O2` (centres undefined) has a max response, negative = inhibition of -8.66%. `O=C1OCCOC2CCCc3oc(-c4ccccc4)c1c32` (centres undefined) showed a max response, negative = inhibition of -1.47%. With `CCOC(=O)C1=CCC2C(=O)N(Cc3ccccc3)C(=O)C12` (centres undefined) the max response, negative = inhibition was -2.51%. With `CC1=C(C(=O)N2CCOCC2)CC(CC(=O)NCCCN(C)C)C(=O)N1Cc1ccc(C(C)(C)C)cc1` (centres undefined) the max response, negative = inhibition was -2.35%. In the case of `CCc1c(C)[nH]c(=S)c(C#N)c1C`, the Potency is reported as 29.9 µM (active). With `Cc1ccc(-n2c(C)cc(C(=O)CSc3nnc4ccccn34)c2C)cc1` the max response, negative = inhibition was -3.52%. In the case of `COc1ccc(CNC(=O)CSc2n[nH]c(N)n2)cc1OC`, the max response, negative = inhibition is reported as -18.3%. `O=C(CSc1nnc(-c2ccccn2)n1-c1ccccc1)Nc1ccc2c(c1)OCO2` showed a max response, negative = inhibition of -6.44%. In the case of `Cc1cccc(C)c1NC(=O)CNC(=O)c1ccc(N2CCOCC2)c([N+](=O)[O-])c1`, the max response, negative = inhibition is reported as -13.7%. `Cc1cc(NC(=O)c2ccccc2C)no1` was tested, and the max response, negative = inhibition was -3.17%. Compound `COc1ccc(C(CNC(=O)CSc2ccccc2)N2CCOCC2)cc1` (centres undefined) has a max response, negative = inhibition of -29.4%. `COc1ccc(CCNC(=O)CN(c2ccccc2)S(=O)(=O)c2ccccc2)cc1` gave a max response, negative = inhibition of -1.56%. `CC(C)(C)C(=O)CSc1nc2ccccc2o1` gave a max response, negative = inhibition of -18%. `Cc1c(CCC(=O)N[C@@H](CC(C)C)C(=O)O)c(=O)oc2c(C)c3oc4c(c3cc12)CCCC4` was tested, and the Potency was 29.9 µM (active). In the case of `COC(=O)C1=C(N)Oc2cc(C)[nH]c(=O)c2C1c1ccc(Cl)cc1` (centres undefined), the Potency is reported as 23.8 µM (active). With `NC(Cc1ccc(F)cc1)c1csc(Nc2nncc3ccccc23)n1` (centres undefined) the max response, negative = inhibition was -1.72%. With `O=C(NC1CC1)C(Cc1ccccc1)NS(=O)(=O)c1ccccc1F` (centres undefined) the Potency was 23.8 µM (active). `COc1ccc(/C=C2\SC(=S)N(CCC(=O)N3CCOCC3)C2=O)cc1OC` was tested, and the max response, negative = inhibition was -7.23%. `C/C(=N/Nc1nc(-c2ccccc2)c(CC(=O)O)s1)c1ccccc1` was tested, and the Potency was 13.4 µM (active). With `Cc1c(C#N)c(NC(=O)c2ccccc2)n(Cc2ccccc2)c1C` the max response, negative = inhibition was -4.49%. For `O=C(NCCN1CCOCC1)/C(=C/c1ccc(F)cc1)NC(=O)c1ccccc1`, the max response, negative = inhibition was -12.8%. For `Cc1noc(C)c1CCC(=O)N1CCCC(CO)(Cc2ccccc2)C1` (centres undefined), the max response, negative = inhibition was -15.4%. Compound `CCOC(=O)c1ccn(S(=O)(=O)c2ccc(C)cc2)c1-c1ccccc1` has a max response, negative = inhibition of -3.65%. In the case of `CC(O)(c1cccc(F)c1)c1nc(-c2ccc3c(c2)OCO3)cs1` (centres undefined), the max response, negative = inhibition is reported as -0.065%. For `Cc1ccc(C(=O)c2c(NC(=O)c3ccccc3)sc(C)c2C)cc1`, the Potency was 11.9 µM (active). With `Cc1[nH]c2ccccc2c1C(=O)c1cc([C@H](NC(=O)OC(C)(C)C)C(C)C)sc1N` the max response, negative = inhibition was -13.9%. Work on `CCCCc1c(-c2ccc(Br)cc2)ncn1CCc1ccccc1OC` yielded a max response, negative = inhibition of 3.4%. `O=C(Nc1ccc(N2CCOCC2)cc1)c1cccc2c(-c3ccc(F)c(F)c3)coc12` showed a max response, negative = inhibition of -15%. For `CCN(CC(=O)Nc1cccc(S(=O)(=O)N2CCCCC2)c1)Cc1ccccc1`, the max response, negative = inhibition was 1.36%. Compound `COC(=O)c1sccc1NC(=O)c1ccc(Cl)cc1` has a max response, negative = inhibition of -7.12%. `COCCCN1C(=O)C(=O)/C(=C(/O)c2ccc3c(c2)CC(C)O3)C1c1cccnc1` (centres undefined) gave a max response, negative = inhibition of -4.58%. `CCOC(=O)N1CCN(C(c2cccnc2)c2ccc3cccnc3c2O)CC1` (centres undefined) was tested, and the Potency was 5.97 µM (active). `Cc1cc(Br)ccc1NC(=O)CCCOc1cc(=O)n(C)c2ccccc12` showed a max response, negative = inhibition of -7.55%. Work on `CC(C)n1c(=S)[nH]c2cc(C(F)(F)F)ccc21` yielded a max response, negative = inhibition of -24.5%. In the case of `CCn1c(/C=N/NC(=O)c2ccc(OC)cc2)nc2ccccc21`, the max response, negative = inhibition is reported as 1.71%. `CCOC(=O)[C@]12CCCC=C1N(CCC1=CCCCC1)C(=O)[C@H](CC(=O)NCCCCc1ccccc1)C2` was tested, and the max response, negative = inhibition was -2.05%. For `O=C(NCCO)c1cccc(-c2cccc3nccn23)c1`, the max response, negative = inhibition was -13.3%. `CCN1C(=O)N[C@@H](c2ccccc2)C(C(=O)OC)=C1C` showed a max response, negative = inhibition of -12.3%. In the case of `Cc1cccc(CN2CCN(C3CN(Cc4ccccc4)S(=O)(=O)C3)CC2)c1` (centres undefined), the max response, negative = inhibition is reported as 2.44%. In the case of `Cc1ccc(NC(=O)Cn2sc3ccccc3c2=O)cc1`, the Potency is reported as 2.38 µM (active). For `CCN1CCN(C2CCCCC2NS(=O)(=O)c2ccc(Cl)cc2)CC1` (centres undefined), the Potency was 26.7 µM (active). With `O=C(/C=C/NNC(=O)c1cccc(Br)c1)c1ccccc1` the max response, negative = inhibition was -5.78%. For `Brc1ccc2nc(-c3ccccc3)c(Cc3ccccc3)n2c1`, the max response, negative = inhibition was -6.3%. Work on `Cc1cc(O)ccc1-c1cc(C(=O)NCc2cc(C(F)(F)F)cc(C(F)(F)F)c2)[nH]n1` yielded a max response, negative = inhibition of 3.49%. With `CCc1c(C)sc(NC(=O)c2cccs2)c1C(N)=O` the Potency was 4.74 µM (active). `CCc1nc2c(OCc3ccc(C(=O)OC)cc3)cccn2c1N(C)C(=O)C(C)C` was tested, and the max response, negative = inhibition was -10.3%. In the case of `COc1cc(/C=C2\SC(=O)NC2=O)ccc1OCc1ccc(Cl)nc1`, the max response, negative = inhibition is reported as -13.4%. In the case of `COc1ccc(-c2nnc(-c3ccc4ccccc4c3)o2)cc1`, the max response, negative = inhibition is reported as -4.59%. With `COc1cc2nnn(-c3ccncc3)c2cc1OC` the max response, negative = inhibition was -2.85%. With `O=C(Nc1ccc(S(=O)(=O)Nc2ncccn2)cc1)C12CC3CC(CC(C3)C1)C2` the max response, negative = inhibition was -7.71%. `CC1COc2ccccc2N1C(=O)c1ccc(F)cc1` (centres undefined) showed a max response, negative = inhibition of -6.97%. Compound `Cc1c(C(=O)c2cccc([N+](=O)[O-])c2)c2ccccn2c1CCC#N` has a max response, negative = inhibition of -8.17%. For `Cc1ccc(-n2c(SCC(=O)N/N=C/C=C/c3ccccc3[N+](=O)[O-])nc3ccccc3c2=O)cc1`, the max response, negative = inhibition was 1.55%. In the case of `CC1Cc2ccccc2N1C(=O)CSc1nnc(C2CC2)n1C` (centres undefined), the Potency is reported as 21.2 µM (active). Compound `CCOC(=O)c1ccc(Nc2cc3ccccc3c(=O)[nH]2)cc1` has a max response, negative = inhibition of -11.1%. Work on `NNC(=O)c1cnn(-c2ccccc2)c1C(F)(F)F` yielded a max response, negative = inhibition of -2.55%. With `Cn1cc(CNC(=O)c2ccc(OC3CCN(Cc4ccccn4)CC3)cc2)cn1` the max response, negative = inhibition was -5.74%. Work on `CNC(=O)C[C@H]1C(=O)N(c2ccc(OC)cc2)C[C@@H]1Cc1ccccc1` yielded a max response, negative = inhibition of -11.8%. In the case of `CCOc1ccccc1NC(=S)C(=C([O-])c1ccc2c(c1)OCCO2)[n+]1ccc(CC)cc1`, the Potency is reported as 26.7 µM (active). Compound `CCOC(=O)C1(CCOC)CCN(Cc2ccc(C(=O)OC)cc2)CC1` has a max response, negative = inhibition of -4.26%. `O=C1NC[C@H](Cc2ccc(O)cc2)N(C[C@@H]2CCCN2C[C@H](Cc2ccccc2)N2C[C@H](Cc3ccccc3)N(CC3CCCCC3)C(=O)C2=O)C1=O` gave a max response, negative = inhibition of -9.78%. Compound `Cc1ccc(NC(=O)Cc2nnc(SCC(=O)Nc3nncs3)n2C)cc1` has a max response, negative = inhibition of -3.59%. In the case of `CCOc1ccccc1NC(=O)c1cc(S(=O)(=O)N2CCC3(CC2)OCCO3)ccc1F`, the max response, negative = inhibition is reported as -1.47%. Work on `COC(=O)[C@]12CCCCC=C1N(Cc1ccc(Cl)cc1Cl)C(=O)[C@H](CC(=O)NCc1cccc3ccccc13)C2` yielded a max response, negative = inhibition of -11%. For `Cc1ccnc(NS(=O)(=O)c2ccc(NC(=O)c3oc4ccccc4c3C)cc2)n1`, the max response, negative = inhibition was -5.87%. `Nc1ccc2nn(-c3ccc(Cl)cc3)nc2c1` showed a max response, negative = inhibition of -7.93%. In the case of `S=c1[nH]nc(-c2cccs2)n1/N=C/c1cccs1`, the Potency is reported as 37.7 µM (active). `CC(=O)Nc1cccc(-c2cc3nc(NCc4cccnc4)n(C)c(=O)c3s2)c1` gave a max response, negative = inhibition of -0.405%. `CCCCNC(=O)c1nc(C2CCN(S(=O)(=O)c3ccc(F)c(F)c3)CC2)oc1-c1cccc(C(F)(F)F)c1` gave a max response, negative = inhibition of -2.64%. `CCCC/C=C/c1cccc2nncn12` gave a max response, negative = inhibition of 0.37%.
